Mdm2-MdmX inh: inhibitors of human Mdm2/MdmX interaction; SaOS-2 split-luciferase Mdm2/MdmX complementation, luminescence; 3% of 330,000 active; inhibition, % at 8 µM; AID 485346;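 active = inhibition of at least 50% at 8 µM in the primary screen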
Target sequence (O15151 whole entry, looked up): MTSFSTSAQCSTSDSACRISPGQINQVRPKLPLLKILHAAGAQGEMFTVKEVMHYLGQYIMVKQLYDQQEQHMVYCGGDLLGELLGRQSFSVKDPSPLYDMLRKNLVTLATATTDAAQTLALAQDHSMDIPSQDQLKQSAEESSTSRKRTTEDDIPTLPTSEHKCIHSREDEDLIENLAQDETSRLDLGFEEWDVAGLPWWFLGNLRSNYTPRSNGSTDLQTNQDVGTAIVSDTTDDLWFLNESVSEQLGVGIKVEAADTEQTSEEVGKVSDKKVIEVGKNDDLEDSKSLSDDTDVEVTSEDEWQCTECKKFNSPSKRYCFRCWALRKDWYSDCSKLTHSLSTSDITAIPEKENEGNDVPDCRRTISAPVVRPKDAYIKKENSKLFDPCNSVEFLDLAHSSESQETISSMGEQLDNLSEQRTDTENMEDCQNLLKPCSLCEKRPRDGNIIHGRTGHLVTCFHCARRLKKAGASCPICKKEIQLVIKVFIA
Target sequence (Q00987 whole entry, looked up): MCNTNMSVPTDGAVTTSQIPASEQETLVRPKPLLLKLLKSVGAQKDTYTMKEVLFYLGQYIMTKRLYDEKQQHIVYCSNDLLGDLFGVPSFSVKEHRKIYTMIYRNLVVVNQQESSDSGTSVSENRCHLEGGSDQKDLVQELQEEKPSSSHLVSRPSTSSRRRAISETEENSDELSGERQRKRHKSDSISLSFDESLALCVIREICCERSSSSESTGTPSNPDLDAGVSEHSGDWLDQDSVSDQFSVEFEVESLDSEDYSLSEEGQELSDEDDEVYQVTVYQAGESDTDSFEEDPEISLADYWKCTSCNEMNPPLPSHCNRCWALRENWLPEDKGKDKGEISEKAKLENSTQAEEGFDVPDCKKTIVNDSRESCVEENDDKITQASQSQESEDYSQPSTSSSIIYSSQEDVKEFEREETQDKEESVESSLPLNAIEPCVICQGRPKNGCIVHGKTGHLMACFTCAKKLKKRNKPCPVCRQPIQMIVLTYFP
LGR2 inh: Drosophila LGR2 receptor signaling inhibition; HEK293 LGR2, CRE-luciferase, bursicon-stimulated, 4 h; inhibition, % at 9.99 µM; 0.35% of 380,000 active; AID 720647;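 active = drop in luminescence signal, shown as inhibition above about 50% in the replicate tests, limit read from the data, passing the limit was not always enough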;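 note: agonist challenge used bursicon conditioned medium at about half maximal strength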
CF NFkB block: inhibitors of cystic fibrosis induced NF-kB; KKLEB NF-kB-GFP reporter, PAF-induced, GFP fluorescence overnight; inhibition, % at 5 µM; 0.86% of 360,000 active;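 active = at least 50% inhibition at 5 µM, scaled per plate between neutral and stimulator controls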;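 note: PAF is a Pseudomonas aeruginosa culture filtrate used as stimulus; plate controls were PAF-stimulated DMSO wells for no effect and unstimulated DMSO wells for full effect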
Peg3 promoter: reduces Peg3 promoter-driven luciferase expression in HeLa; 1.7% of 360,000 active; HeLa PEG-Prom luciferase reporter, luminescence, overnight; inhibition, % at 20 µM;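 active = inhibition of at least 50% at 20 µM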
HSP90 refold inh: HSP90 refolding inhibition in rabbit reticulocyte lysate; luciferase refolding luminescence, 3 h; inhibition, % at 5.6 µM; 0.91% of 290,000 active;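 active = inhibition above the screen-wide mean plus 3 SD, computed separately per campaign, cut at about 16% in these data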;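 note: 0% = DMSO wells and 100% = 60 µM geldanamycin wells; inhibitors lower the luminescence because luciferase stays unfolded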
KKLEB cytotox: CF airway cell cytotoxicity counter-screen; KKLEB CF airway cells viability, ATPlite luminescence, overnight; active compounds read low; cells stimulated with P. aeruginosa culture filtrate; activity change (cytotoxicity), % at 5 µM; 0.36% of 360,000 active; AID 602141;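 active = corrected activity change at or below -50% at 5 µM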
Active calls of the source: *; x = no result shown. The list is not random: actives were taken first. Their share in the collection is about 3.6%.

SMILES	Mdm2-MdmX inh	LGR2 inh	CF NFkB block	Peg3 promoter	HSP90 refold inh	KKLEB cytotox
O=C(c1ccc(NS(=O)(=O)/C=C/c2ccccc2)cc1)N1CCCCC1	13.4	18.9	56.0*	13.4	x	-69.3*
Cc1ccc(-c2cc(C(=O)Nc3ccc(S(=O)(=O)N4CC(C)OC(C)C4)cc3)[nH]n2)c(O)c1 (configuration not stated)	10.0	6.8	13.0	42.7	0.4	-8.1
C[C@@H]1CN([C@@H](C)CO)C(=O)c2cccc(NC(=O)c3nc4ccccc4s3)c2O[C@H]1CN(C)Cc1ccc(C(=O)O)cc1	x	8.4	x	x	x	x
COc1ccc(NC(=O)N(C)C[C@H]2OCCCC[C@H](C)Oc3ccc(NS(C)(=O)=O)cc3C(=O)N([C@@H](C)CO)C[C@@H]2C)cc1	x	12.1	x	x	x	x
CC(C)(C)c1ccc(C(=O)NC(=S)NNC(=O)c2cccs2)cc1	x	-34.0	57.9*	-54.5	-0.5	-39.9
CCCNC(=O)Nc1ccc2c(c1)OC[C@@H](C)N(Cc1ccccc1)C[C@@H](C)[C@H](OC)CN(C)C2=O	x	27.1	x	x	x	x
O=C(C[C@H]1CC[C@H]2[C@@H](COC[C@H](O)CN2C(=O)Nc2ccc(Cl)c(Cl)c2)O1)NC1CCC1	x	10.7	x	x	x	x
C[C@H]1CN([C@@H](C)CO)C(=O)c2cc(NC(=O)NC3CCCCC3)ccc2O[C@H]1CN(C)Cc1ccncc1	x	-16.2	x	x	x	x
CC1=NC(=O)C(N=Nc2cccc(C(=O)O)c2)N1c1ccccc1 (configuration not stated)	-36.5	x	1.9	47.1	16.6*	-1.4
CCn1nc(C(=O)Nc2nc(-c3ccccn3)cs2)c2ccccc2c1=O	42.1	-26.8	-17.0	51.0*	x	-4.2
C[C@H]1CN([C@@H](C)CO)C(=O)Cc2cc(NC(=O)Nc3ccc4c(c3)OCO4)ccc2O[C@H]1CN(C)S(=O)(=O)c1cn(C)cn1	x	3.8	x	x	x	x
CCOC(=O)Cc1c(C)nc2c(C#N)c[nH]n2c1=O	-3.1	14.9	-0.4	11.2	-3.1	-12.5
CO[C@@H]1CN(C)C(=O)c2ccc(NC(C)=O)cc2OC[C@H](C)N(C(=O)Cc2cccnc2)C[C@H]1C	x	16.3	x	x	x	x
Cc1noc(C)c1NC(=O)Nc1cccc2c1O[C@@H](CN(C)C(=O)NC1CCCCC1)[C@@H](C)CN([C@@H](C)CO)C2=O	x	22.8	x	x	x	x
Cc1cc(C)nc(SCc2ccc(C(=O)NNC(=O)Nc3cccc(Cl)c3)cc2)n1	x	33.8	39.8	75.1*	0.3	-8.2
Cc1nc(Nc2ccc3c(c2)OCCO3)c2oc3ccccc3c2n1	10.9	x	-1.2	-15.6	-0.7	0.5
COC(=O)c1ccc(N2CCN(C)CC2)c(NC(=O)c2sc3ccccc3c2Cl)c1	x	6.7	-37.3	110.3*	0.4	7.0
O=C(/C=C\c1ccco1)Nc1nc(-c2ccc3ccccc3c2)cs1	34.4	54.6*	-26.9	-10.3	-0.9	0.3
COc1cc2[nH]c(=O)n(CCCCCC(=O)N3CCN(c4ccccc4)CC3)c(=O)c2cc1OC	4.6	x	15.0	57.5*	-1.3	-4.8
CCCNC(=O)C[C@@H]1CC[C@H]2[C@@H](COc3ccc(NC(=O)CCC)cc3C(=O)N2C)O1	x	-2.8	x	x	x	x
CN(C)C(=O)c1cccc(-c2ccc(C3[C@@H]4CN(S(=O)(=O)c5ccccc5F)C[C@H]3N4)cc2)c1 (some centres not stated)	x	9.8	x	x	x	x
CC(=O)Nc1sc(NC(=O)c2ccc([N+](=O)[O-])cc2)nc1-c1cccs1	21.5	x	-19.9	0.6	3.2	-6.0
O=C(C[C@H]1C[C@H](C(=O)N2CCOCC2)[C@@]2(CCC3CCCC3)c3[nH]c4cc(-c5ccco5)ccc4c3CCN2C1=O)NCc1cccc(C(F)(F)F)c1	41.2	28.4	13.1	32.3	x	7.9
C=C1C(=O)[C@]23C[C@H]1CCC2[C@@]1(C)C(C[C@@H]3O)[C@](C)(C(=O)OC)CC[C@@H]1O (some centres not stated)	x	68.8*	90.3*	100.4*	x	-73.4*
C=CCNCC(=O)N1N=C(c2ccc3ccccc3c2)CC1c1ccc(OC)cc1 (configuration not stated)	43.2	19.3	16.2	65.5*	7.4	-11.5
SMILES	Mdm2-MdmX inh	LGR2 inh	CF NFkB block	Peg3 promoter	HSP90 refold inh	KKLEB cytotox
COC(=O)c1ccccc1NC(=O)c1cn(-c2ccc(C)c(C)c2)c(=O)c2ccccc12	32.4	23.0	29.4	52.4*	-1.1	-20.6
O=C(C[C@@H]1CC[C@@H]2[C@H](COC[C@H](O)CN2S(=O)(=O)c2cccc(Cl)c2)O1)NCc1ccc2c(c1)OCO2	x	-0.2	x	x	x	x
COc1ccc(Nc2c3c(nc4ccccc24)CCC3)c(OC)c1	47.4	24.1	6.5	23.3	-1.8	-9.1
COc1ccccc1/C=N/NC(=O)c1c(-c2ccccc2)noc1C	4.8	1.5	4.9	21.7	2.5	-5.4
COc1ccc(Cl)cc1N1CCN(CCNC(=O)Nc2ccccc2C)CC1	7.1	x	-1.8	50.6*	2.2	-13.2
CC(C)CC#Cc1cnc2c(c1)C(=O)N([C@H](C)CO)C[C@@H](C)[C@H](CN(C)S(=O)(=O)c1cn(C)cn1)O2	x	9.0	x	x	x	x
Cc1nnc(NC(=O)C2CCN(C(=O)c3ccco3)CC2)s1	-20.6	-2.5	-21.4	-7.5	16.4*	0.8
O=C(NCc1ccccc1C(F)(F)F)c1cccc2c1C(=O)c1ccc(N3CCC(N4CCCCC4)CC3)cc1S2(=O)=O	x	17.2	3.7	106.4*	x	-12.8
CCCCCn1c(NC(=O)c2ccco2)c(S(=O)(=O)c2ccc(C)cc2)c2nc3ccccc3nc21	17.0	x	22.8	23.1	16.4*	-25.5
CN1C(=O)c2cc(NC(=O)c3ccc(F)c(F)c3)ccc2OC[C@@H]2O[C@H](CC(=O)N[C@H]3CCN(Cc4ccccc4)C3)CC[C@@H]21	x	14.1	x	x	x	x
CCc1nc2c(OCCC3CCCCC3)cccn2c1N(C=O)Cc1ccccc1	x	14.0	39.3	66.3*	x	-23.9
CC1=NN(c2ccc(Cl)cc2)C(=O)C1C(c1ccccc1O)c1c(C)[nH]n(-c2ccc(Cl)cc2)c1=O (configuration not stated)	31.4	x	65.1*	11.0	0.8	-50.3*
COc1cccc(C(=O)Nc2nc(-c3ccncc3)cs2)c1	1.0	-1.5	-19.4	-31.1	-0.2	7.1
COc1ccccc1CNC(=O)Nc1nc(C(N)CCc2ccccc2)cs1 (configuration not stated)	x	2.0	-3.2	96.7*	x	5.8
COc1cccc(/C=C2/CCC(CN(C)C)C2=O)c1 (configuration not stated)	x	x	-71.2	95.8*	x	11.4
COc1ccccc1-c1ccc2n(c1=O)C[C@H]1[C@H](CO)[C@@H](C(=O)N(C)C)N(CC3CCOCC3)[C@@H]21	x	7.1	x	x	x	x
CCC(C)(C)NC(=O)C(c1ccc(F)cc1)N(Cc1cccc(OC)c1)C(=O)c1cnccn1 (configuration not stated)	7.0	x	1.4	58.2*	0.6	18.4
OC(c1ccccc1)(c1ccccc1)C1CCN(CCCOc2cc(F)cc(F)c2)CC1	x	-5.3	x	x	x	x
CCOC(=O)c1ccc(NC(=O)c2ccccc2[N+](=O)[O-])cc1	-7.8	-49.2	-6.3	-90.3	2.6	-15.3
CCN(CC)CCNC(=O)c1cc2c(-c3ccc(Cl)cc3)nn(C)c2s1	38.9	-0.5	-40.9	88.4*	-1.7	-13.0

Screens (PubChem)
